Over roughly 18,000 sequences, “log2 normalized intensity” has its median near 0.39; the highest 2% begin near 6.6. This is one part of a sample in which the highest values are shown more often than they occur.

In this assay the target is T1, HNF4alpha2 (COS-7 nuclear extract) (Homo sapiens, UniProt P41235 1-474).
T1 sequence: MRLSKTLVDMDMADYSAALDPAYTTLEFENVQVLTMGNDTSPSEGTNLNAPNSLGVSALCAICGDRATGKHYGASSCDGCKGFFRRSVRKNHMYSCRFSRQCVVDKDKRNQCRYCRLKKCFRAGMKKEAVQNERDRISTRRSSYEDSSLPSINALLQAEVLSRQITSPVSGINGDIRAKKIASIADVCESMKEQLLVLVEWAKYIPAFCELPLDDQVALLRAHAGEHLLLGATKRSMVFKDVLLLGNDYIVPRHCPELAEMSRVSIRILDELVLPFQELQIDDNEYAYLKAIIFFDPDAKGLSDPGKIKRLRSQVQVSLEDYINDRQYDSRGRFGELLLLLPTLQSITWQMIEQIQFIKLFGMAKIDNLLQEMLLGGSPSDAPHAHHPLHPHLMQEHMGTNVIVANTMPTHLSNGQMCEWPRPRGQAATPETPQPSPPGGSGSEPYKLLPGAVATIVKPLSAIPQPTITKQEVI
Briefly: protein-binding microarray; COS-7 nuclear extract on double-stranded Agilent 4x180k PBM; binding buffer, salt, pH and temperature not given in the material; high values mean tight binding. The conditions noted are these: chain copies: 2; label: 3' end of strand 1 on the slide; dsDNA, one strand shown. Summed up: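 Nuclear extracts came from COS-7 cells transiently transfected by CaPO4 with a human HNF4α isoform expression vector. They were applied to a custom Agilent SurePrint G3 4x180k array of ~60-nt oligonucleotides, made double-stranded, with ~44,000 test sequences spotted in quadruplicate. Bound HNF4α was imaged at 2-µm resolution on an Agilent G2565CA scanner. Binding signal was taken as background-corrected, normalized gProcessedSignal from Agilent software.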
“CCTTTGACCTTCGGCTTCCCCAGAGAAAGAGCCTAGGGAGATTAGAGTATCGGTCGA”: the binding signal was 3.03 log2 normalized intensity.
As to “CCGGTTTGTTCCATGCCACAGAATCGCCCCGCCTAGGGAGATTAGAGTATCGGTCGA”, the binding signal turned out to be 2.6 log2 normalized intensity.
To “TTACTCATGTGGTCCTAAGACTAACCTTTGGCCTAGGGAGATTAGAGTATCGGTCGA” belongs 3.37 log2 normalized intensity; to “CCACTGGTGTAAGCTCTGGAGTCCAAAGGTGCCTAGGGAGATTAGAGTATCGGTCGA”, 3.79 log2 normalized intensity.
Turning to “TCCAGTGGACATTGGCCCTTTGACCTTTAAGCCTAGGGAGATTAGAGTATCGGTCGA”, the binding signal was 7.47 log2 normalized intensity.
For the sequence “CACACACACACAGCATTCCATTCATTTTAGGCCTAGGGAGATTAGAGTATCGGTCGA”, the binding signal is -0.727 log2 normalized intensity.
As to “GTTCCGCGGTCCGCAGCGCTGGTGGCTGCAGCCTAGGGAGATTAGAGTATCGGTCGA”, the binding signal amounted to -0.919 log2 normalized intensity.
For the sequence “GCTGACCTTTGGTCTAAACCTACTTAGATCGCCTAGGGAGATTAGAGTATCGGTCGA”, the binding signal came out at 4.25 log2 normalized intensity.
For the sequence “CAAGGGTCAGTTCATTAAAAAAAAAAAAAAGCCTAGGGAGATTAGAGTATCGGTCGA”, the binding signal turned out to be 1.19 log2 normalized intensity.
As to “GCCCTTTGCCCTTTGCCCAACCCTCTCCCAGCCTAGGGAGATTAGAGTATCGGTCGA”, the binding signal stood at 5.55 log2 normalized intensity.
As for “CTCATTCCTATTCGGTGCTGACCTTTGTTCGCCTAGGGAGATTAGAGTATCGGTCGA”, the binding signal came out at 7.77 log2 normalized intensity.
Turning to “ACACACAATAAGGACTTTGGACCGTCTTGTGCCTAGGGAGATTAGAGTATCGGTCGA”, the binding signal worked out at 7.27 log2 normalized intensity.
Turning to “GTCAAGCAATGATCTTCATGAACTTCTGTCGCCTAGGGAGATTAGAGTATCGGTCGA”, the binding signal was found to be 1.26 log2 normalized intensity.
To “CCTTGCTATGGAGTGGACTTTGGCTTATGCGCCTAGGGAGATTAGAGTATCGGTCGA” belongs 6.18 log2 normalized intensity; to “CCTTATGACGGACAAAGGGCTCTCTCACCAGCCTAGGGAGATTAGAGTATCGGTCGA”, -0.701 log2 normalized intensity.
In the case of “CTGATTTAGCTATTTGACCTTCGGCCTCAAGCCTAGGGAGATTAGAGTATCGGTCGA”, the binding signal was 8.16 log2 normalized intensity.
To “CCCACCCCCACGCCCCCCAGCGGAAGTCCAGCCTAGGGAGATTAGAGTATCGGTCGA” belongs 6.97 log2 normalized intensity.
To “GGACTCTGGAACCATCAGGATTCCAGAGGAGCCTAGGGAGATTAGAGTATCGGTCGA” belongs 1.86 log2 normalized intensity; to “ACCAAGGGTCATGCTGGTCTCCTTGCCCCAGCCTAGGGAGATTAGAGTATCGGTCGA”, 1.74 log2 normalized intensity.
With “TTTCTCTTTTGACCTTTGGACTTTCACATTGCCTAGGGAGATTAGAGTATCGGTCGA”, the binding signal was 10.5 log2 normalized intensity.
“ACCCTTTGAGTCCTTCATGGCTACCCTTCAGCCTAGGGAGATTAGAGTATCGGTCGA”: the binding signal came out at 0.859 log2 normalized intensity.
With “CTTACTTGGCCTGTTTGCTGAAGGCCATGCGCCTAGGGAGATTAGAGTATCGGTCGA”, the binding signal is 0.0452 log2 normalized intensity.
“AGTGAAGGTTCAGTGAAGTAGTGTGTATGAGCCTAGGGAGATTAGAGTATCGGTCGA”: the binding signal amounted to 2.27 log2 normalized intensity.
For the sequence “CTACAGGTATGCCTTTGAAGAGTACAGCCTGCCTAGGGAGATTAGAGTATCGGTCGA”, the binding signal amounted to -0.571 log2 normalized intensity.
